Assay outcomes from PubChem.
HT1080NT lethal: kills 2HG-producing HT-1080-NT fibrosarcoma cells; actives 1.6% (n = 360,000); HT-1080-NT fibrosarcoma viability, CellTiter-Glo ATP luminescence, 48 h; Potency, µM (highest dose often 46.1 µM), inactives show at the highest dose activity, negative = less viability, actives largely listed as cytotoxic;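 note: NT is the 2HG producing partner of a matched IDH1 knockdown line; potency is the fitted concentration of half-maximal effect; 0% = DMSO-treated cells and -100% = media-only wells without cells; nearly all actives have a fitted effect of over 55% in size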
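Viability by CellTiter-Glo luminescence after 48 h compound exposure at 37C of HT-1080-NT cells (750/well, RPMI, 5% FBS). % activity scaled between DMSO wells and medium-only wells, then curve-fitted and categorized by curve class.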
TDP1 cell CPT: DT40-hTDP1 cell growth loss with CPT; chicken DT40 Tdp1-/-;hTDP1 cells + 20 nM CPT, ATP luminescence, 48 h; Potency, µM (series often up to 46.2 µM), inactives show at the highest dose activity change, negative = growth inhibition, usual class: inhibitors; actives 12% (n = 420,000); AID 686979; note: potency is the fitted concentration of half-maximal effect; nearly all actives have a fitted effect of over 55% in size
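Chicken DT40 Tdp1-/- cells complemented with human TDP1, 400 cells/well, exposed to compounds plus 20 nM camptothecin for at least 48 h at 37 C; viability read as ATP content by CellTiter-Glo luminescence.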
IL1B secr inh: inhibitors of inflammasome signaling (IL-1 beta secretion); THP-1 LPS/ATP IL-1B secretion, AlphaLISA, 16 h; active compounds read low; activity change, % at 57.5 µM; actives 4.7% (n = 360,000); AID 743279; in the data active = activity change below about -50%; inconclusive = mostly about -30% to -49%
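THP-1 cells pretreated 1 hr with compounds (up to 57.5 uM final), then stimulated with LPS (250 ng/mL final) plus ATP (1.25 mM final); secreted IL-1B measured by AlphaLISA after 16 hr, decreased signal indicating inhibition.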
DT40 TDP1 no CPT: qHTS for Inhibitors of human tyrosyl-DNA phosphodiesterase 1 (TDP1): qHTS in cells in absence of CPT; AID 686978, 2013; actives 15% (n = 420,000); Potency, µM (series often up to 46.2 µM), without a hit: at the top dose activity change, negative = growth inhibition, actives largely listed as inhibitors; DT40 Tdp1-/- hTDP1 cells, no CPT, ATP luminescence, 48 h; note: potency is the fitted concentration of half-maximal effect; nearly all actives have a fitted effect of over 55% in size
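Cells were dispensed at 400 per well, compounds added by pin tool, plates incubated ≥48 hr at 37 °C, then CellTiter-Glo added for 30 min at room temperature before luminescence reading. Line: DT40 Tdp1-/- complemented with hTDP1; camptothecin omitted.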
HT1080 IDH1KD tx: HT-1080 IDH1 knockdown cell toxicity (counter line) | HT-1080 IDH1 knockdown viability, ATP luminescence, 48 h | Potency, µM (highest dose often 46.1 µM), inactives show top-dose activity, negative = toxicity, usual class: cytotoxic | actives 2% (n = 360,000) | AID 686971;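 note: potency is the fitted concentration of half-maximal effect; 0% = DMSO wells and -100% = cell-free medium wells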
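Using the IDH1-knockdown HT-1080 line run in the same batch and compound series as the NT line, viability after 48 h at 37 °C was determined by CellTiter-Glo luminescence and expressed as % activity.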
Starred values were filed as active, the others as inactive; i = inactive; ? = inconclusive; . = no result shown; [ ] = dose if it differs, or a comment. Most compounds without a hit are left out; they make up all but 19% or so of the library. Unless noted, calls come from the whole dose curve; as a rule, active = well fitted curve in the direction sought with a large enough effect; inconclusive = small, poorly fitted or top-dose-only effect, or another doubt; inactive = no such curve, though single readings can be large; an effect the other way counts as inactive or inconclusive. Unless noted, % is set by controls: 0 for no effect and ±100 for the full control effect.

SMILES	HT1080NT lethal	TDP1 cell CPT	IL1B secr inh	DT40 TDP1 no CPT	HT1080 IDH1KD tx
O=C(COc1ccc(Cl)cc1)N1CCN(C(=O)c2cccs2)CC1	2%	-16%	-73*	-27%	-9%
C[n+]1ccccc1/C=N/O	41%	0%	23	2%	-2%
CC1(C(=O)NCCCNc2ncc(C(F)(F)F)cc2Cl)C=CCN1C(=O)c1ccccc1 (configuration not stated)	8%	?	-77*	?	-3%
CC(C)(C)N1CC23CCC(C[C@@H]2C1=O)O3 (some centres not stated)	-5%	-8%	24	-6%	-2%
CC1c2cc3c(cc2CCN1C(=O)c1ccc(C(F)(F)F)cc1)OCCCO3 (configuration not stated)	-9%	?	-3	?	-5%
Cc1ccc(C)c(Cn2c3ccccc3c3cnn(CC(=O)NCCCc4ccccc4)c(=O)c32)c1	.	?	.	9.2µM*	.
O=C(COc1ccc(F)cc1Cl)Nc1cccc(S(=O)(=O)N2CCCC2)c1	1%	?	-52*	-26%	2%
COc1cccc(-c2cc(C(=O)NCc3ccco3)no2)c1	0%	5%	-11	-23%	-5%
CCOCCCn1c(SCC(=O)Nc2ccc(C)cc2)nc2ccccc2c1=O	.	16µM*	.	15µM*	.
COc1cc(C(=O)Nc2ccc3oc(-c4ccc(C)c(Br)c4)nc3c2)cc(OC)c1OC	.	21µM*	.	8.2µM*	.
CCOc1ccc(-n2c(SCc3nc(-c4ccc(C)cc4)no3)nnc2-c2ccncc2)cc1	?	?	-11	?	10µM*
CCOc1ccc(CN(CCO)CCO)cc1[N+](=O)[O-]	8%	-1%	15	-4%	1%
CCOC(=O)C1CCCN(C(=O)c2ccc(Cl)c(S(=O)(=O)N3CCCCC3)c2)C1 (configuration not stated)	-11%	?	-1	?	-13%
O=C(/C=C/c1ccc2c(c1)OCO2)NCCSCc1ccc(Cl)cc1Cl	-2%	?	-74*	?	?
Nc1nc2ccccc2cc1C(=O)NCCCCc1ccccc1	?	2.1µM*	52	1.6µM*	?
Cc1ccccc1NC(=S)NCc1ccc2[nH]c3c(c2c1)CCCC3	-16%	?	-12	21µM*	-5%
COc1ccc(/C(C)=N/NC2=NCCN2)cc1Cl	-17%	-12%	-74*	-19%	-8%
COc1ccc(CNC(=O)CCNS(=O)(=O)c2cc(Br)cnc2N)cc1	28%	21µM*	29	13µM*	1%
CC(C)(C)OC(=O)N1CCCC(C(=O)Nc2cccc(C(=O)NCc3ccccc3)c2)C1 (configuration not stated)	0%	?	-20	?	2%
Cc1cc(C)c(NC(=O)CS(=O)CC(=O)Nc2ccc(-n3cnnn3)c(C)c2)c(C)c1 (configuration not stated)	-4%	?	12	?	0%
CCOc1ccc(OCC)c(NC(=O)CSc2nc3c(c(=O)n(C)c(=O)n3C)n2CC)c1	4%	?	1	23µM*	-9%
Cn1cccc1C(=O)N1CCC2(CC1)CCN(c1ccccn1)CC2	.	?	.	15µM*	.
Cc1ccc(-c2nc3ccccc3c(C(=O)NCc3cccs3)c2C)cc1	-10%	21µM*	-8	?	-10%
O=C(NNC(=O)c1cc(-c2ccncc2)nc2ccccc12)c1cccc(Cl)c1	-3%	-9%	7	-24%	3%
CC(C)C[C@H]1CN([C@@H](Cc2ccccc2)CN2CCC[C@H]2CN2C(=O)C(=O)NC[C@@H]2Cc2ccccc2)C(=O)C(=O)N1CCc1ccccc1	0%	?	-2	?	4%
SMILES	HT1080NT lethal	TDP1 cell CPT	IL1B secr inh	DT40 TDP1 no CPT	HT1080 IDH1KD tx
O=C(CCN1C(=O)/C(=C/c2ccc(F)cc2)SC1=S)NC1C=CS(=O)(=O)C1 (configuration not stated)	3%	13µM*	?	13µM*	-3%
O=C(CCS(=O)(=O)c1ccccc1)NNC(=O)COc1ccc(F)cc1	8%	-1%	14	18%	1%
C=C[C@@H]1c2ccccc2N(S(=O)(=O)c2ccc(C)cc2)[C@H](c2ccc(C(F)(F)F)cc2)C1(C#N)C#N	9%	23µM*	13	12µM*	15%
COc1cccc(-c2cnc(C(O)c3ccc(Cl)cc3)[nH]2)c1 (configuration not stated)	4%	26µM*	35	?	-3%
CS(=O)(=O)N(CC(=O)N1CCCC1)c1ccccc1Br	9%	-2%	19	1%	6%
S=C(Nc1ccc(Br)cc1Cl)NN1CCOCC1	-23%	2%	-12	-11%	-1%
COc1ccc(C(=O)N2CCCC(C(N)=O)C2)cc1S(=O)(=O)N1CCOCC1 (configuration not stated)	8%	-3%	0	2%	1%
Cc1ccc([N+](=O)[O-])c(OCCN2CCc3ccccc3C2)c1	1%	-14%	0	-11%	6%
COc1cccc(N2C(=O)CN(Cc3cc(OC)c(OC)c(OC)c3)C2=S)c1	1%	-3%	27	21µM*	2%
O=C(CCc1nc2ccccc2s1)N1CCOc2ccc(CN3CCc4sccc4C3)cc2C1	.	0%[9.04 µM]	.	?	.
COc1ccc(Cl)c2sc(N(CCN(C)C)C(=O)c3ccc4c(c3)OCCO4)nc12	-25%	?	-96*	?	-13%
CCOc1ccc(NC(=O)CNC(=O)c2nn(-c3ccc(OC)cc3)c(=O)c3ccccc23)cc1	0%	-23%	91	12µM*	1%
CC(NC(=O)Cc1cccs1)c1ccc2c(c1)OCO2 (configuration not stated)	4%	4%	0	-17%	-15%
O=C(Nc1ccccc1)Nc1cccc(-c2nnco2)c1	20%	-4%	9	?	0%
CCCCNc1ccc(C(CC(N)=O)NC(=O)Cc2cccc3ccccc23)cc1[N+](=O)[O-] (configuration not stated)	10%	-7%	-1	-21%	7%
Cc1ccc(S(=O)(=O)N(Cc2cccc(Cl)c2)C(=O)N2CCN(C)CC2)cc1	-1%	-2%	2	-3%	-1%
CC1CCN(S(=O)(=O)c2ccc(C(=O)Nc3ncccc3O)cc2)CC1	0%	?	i	15µM*	-2%
CCc1ccc(NC(=O)Cn2c(=O)n(CCCCC(=O)NCc3ccc4c(c3)OCO4)c(=O)c3ccccc32)cc1	.	?	.	-27%	.
Clc1cccc(N2CCN(c3c4c(nc5nncn35)CCC4)CC2)c1	.	18µM*	.	7.3µM*	.
CN(c1ccccc1)S(=O)(=O)c1ccc(Cl)c(C(=O)Nc2ccc(-c3nc4ccccc4[nH]3)cc2)c1	-22%	18µM*	11	18µM*	?
